ALDH1A1 block = ALDH1A1 (human) enzyme inhibition. P00352. 220,000 tested, 7.3% active. Purified ALDH1A1, NADH fluorescence, propionaldehyde substrate. Potency, µM (doses to about 75.3 µM), for the others: at the highest dose activity, negative = inhibition, hits mostly inhibitors; active = well fitted inhibition curve with a large enough effect, not every such curve was filed as active; inconclusive = small, poorly fitted or top-dose-only effect, or another doubt; inactive = no such curve, though single readings can be large or run the other way;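 also: plate controls were no enzyme wells and a reference inhibitor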
Target sequence (P00352 whole entry, looked up): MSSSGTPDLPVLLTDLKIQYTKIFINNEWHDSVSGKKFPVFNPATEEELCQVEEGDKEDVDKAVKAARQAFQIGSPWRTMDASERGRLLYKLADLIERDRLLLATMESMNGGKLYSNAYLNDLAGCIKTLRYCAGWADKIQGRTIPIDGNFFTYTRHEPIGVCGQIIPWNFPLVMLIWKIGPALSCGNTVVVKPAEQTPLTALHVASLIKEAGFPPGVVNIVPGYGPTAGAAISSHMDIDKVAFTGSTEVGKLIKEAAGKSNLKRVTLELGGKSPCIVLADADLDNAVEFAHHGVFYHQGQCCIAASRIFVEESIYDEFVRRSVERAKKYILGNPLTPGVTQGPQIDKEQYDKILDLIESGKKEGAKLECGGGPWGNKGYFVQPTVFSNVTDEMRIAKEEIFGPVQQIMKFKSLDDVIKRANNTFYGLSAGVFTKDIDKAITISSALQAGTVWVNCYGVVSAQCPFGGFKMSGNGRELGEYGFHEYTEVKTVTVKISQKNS
HPGD inh = inhibitors of human 15-hydroxyprostaglandin dehydrogenase (HPGD) | purified HPGD, NADH fluorescence kinetic, PGE2 substrate | 150,000 tested, 4.3% active | Potency, µM, for the others: at the top dose activity change, negative = inhibition, actives largely listed as inhibitors | P15428; active = well fitted inhibition curve with a large enough effect, not every such curve was filed as active; inconclusive = small, poorly fitted or top-dose-only effect, or another doubt; inactive = no such curve, though single readings can be large or run the other way; also: % is scaled to controls: 0 for no effect and ±100 for the full control effect
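NADH formation kinetics: reaction with 30 uM PGE2 and 1 mM NAD+ (final), 20 nM enzyme, Tris-HCl pH 8 with Tween 20, after 15 min compound preincubation at room temperature. Fluorescence change, last versus first of five reads.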
Luc counter = blocks Kinase-Glo luciferase, a counter-screen artifact. Q27757. Kinase-Glo luciferase, ATP luminescence, 8 min. Potency, µM (titrated, usually from 38.3 µM), for the others: top-dose activity change, negative = inhibition, hits mostly inhibitors. 200,000 tested, 0.28% active; also: % is scaled to controls: 0 for no effect and ±100 for the full control effect; nearly all actives have a fitted effect of over 60% in size
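Substrate mix (final 50 mM imidazole pH 7.2, 50 mM KCl, 7 mM MgCl2, 10 uM ATP, 0.01% Tween 20, 0.05% BSA) plus pin-tool compound, then Kinase-Glo detection mix; 8 min ambient, luminescence read.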
HttQ103 aggreg = reduces HttQ103-GFP aggregates in PC12 cells; Potency, µM (top dose mostly 46.1 µM), without a hit: at the highest dose activity change, negative = inhibition, hits mostly inhibitors; 220,000 tested, 1.1% active; PC12 HttQ103-GFP aggregates, Acumen cytometry, 40 h; AID 1688; also: % is scaled to controls: 0 for no effect and ±100 for the full control effect; nearly all actives have a fitted effect of over 60% in size
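Aggregate formation scored by laser-scanning cytometer (488 excitation, 500–530 emission) in lysed PC12 cells expressing Q103-GFP after 100 nM tebufenozide induction; library tested in dose series, with ATPLite reagent added in the multiplex.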
HTT ATP protect = protects HTT-Q103 PC12 cells, measured by ATP; PC12 HTT-Q103 induced, cytoprotection, ATP luminescence, 40 h; Potency, µM (highest dose often 56.4 µM), for the others: cytoprotection (ATP increase), actives largely listed as activators; 230,000 tested, 0.14% active; also: % of control where 0% means no effect; nearly all actives have a fitted effect of over 45% in size
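Quantitative HTS on tebufenozide-induced (100 nM) PC12 cells expressing HTTQ103 exon 1–GFP; compounds tested as a concentration series; survival measured via cellular ATP.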
LMNA splice mod = changes lamin A minigene splicing in HeLa cells; HeLa LMNA splicing GFP/RFP minigene ratio, 48 h; Potency, µM (titrated, usually from 46.1 µM), without a hit: at the top dose ratio change, negative = inhibition, most hits filed as inhibitors; 200,000 tested, 0.01% active; active = well fitted inhibition curve with a large enough effect in the signal ratio, with a control signal flat, not every such curve was filed as active; inconclusive = small, poorly fitted or top-dose-only effect, or effect the other way, or a change in a side signal; the % refers to the signal ratio; also: % is scaled to controls: 0 for no effect and ±100 for the full control effect
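S3 HeLa stable clones carrying a lamin A-EGFP splicing minigene plus DsRed2 were seeded at 600 cells/well in Opti-MEM with 2% FBS, pin-dosed and incubated 48 h at 37°C. Acumen cytometry (488 nm) gave the GFP/RFP total-intensity ratio.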
The depositor's hits bear a star; [ ] = dose if it differs, or a comment. Shown are actives, neighbours in structure and some others; about 9% of the full set was active somewhere. Unless noted, calls follow the shape of the dose curve; as a rule, active = well fitted curve in the direction sought with a large enough effect; inconclusive = small, poorly fitted or top-dose-only effect, or another doubt; inactive = no such curve, though single readings can be large; an effect the other way counts as inactive or inconclusive. Potency is read from the fitted curve at half-maximal effect.

`CCOC(=O)C1(C)C=C(Nc2ccc(O)cc2)C(=O)N1c1ccc(O)cc1` (stereo not given) gave ALDH1A1 block 3.5µM*, HPGD inh -6%, Luc counter 2%, HttQ103 aggreg 17%[9.22 µM], HTT ATP protect 8%[10 µM] and LMNA splice mod inconclusive.
`COc1ccc(CNC(=O)c2ccccc2NS(C)(=O)=O)cc1` gave ALDH1A1 block inconclusive, Luc counter -1%, HttQ103 aggreg -4%, HTT ATP protect -38% and LMNA splice mod -14%[46 µM].
`COc1ccc(NC(=O)CSc2nc3c(c(-c4cccs4)c2C#N)CN(C)CC3)cc1OC` gave ALDH1A1 block 14µM*, HPGD inh -15%, Luc counter -1%, HttQ103 aggreg -6%, HTT ATP protect -10% and LMNA splice mod 3%.
`Cc1cc(C)n2nc(SCc3nnc(SCCCCl)o3)nc2n1` gave ALDH1A1 block 13%, HPGD inh -25%, Luc counter -4%, HttQ103 aggreg 5%, HTT ATP protect -9% and LMNA splice mod -11%.
For COC(=O)c1ccc(N2C(=O)Nc3ccccc3N2O)cc1 the results were ALDH1A1 block 11%, Luc counter 4%, HttQ103 aggreg -4%[9.22 µM], HTT ATP protect -7%[10 µM] and LMNA splice mod inconclusive.
Screening COc1ccc(-c2noc(-c3cccc(Cl)c3)n2)cc1OC returned ALDH1A1 block 8%, HPGD inh -8%, Luc counter 1%, HttQ103 aggreg 5%, HTT ATP protect 15%[10 µM] and LMNA splice mod -1%.
Screening COc1cccc(OC)c1C(=O)Nc1ccc2c(c1)Cc1ccccc1-2 returned ALDH1A1 block 5%, HttQ103 aggreg 12%[9.22 µM] and HTT ATP protect 15%[10 µM].
Screening CCOCC(=O)N1CCc2ccccc21 returned ALDH1A1 block 3.5µM*, HPGD inh -1%, Luc counter 0%, HttQ103 aggreg -8%, HTT ATP protect -2%[0.074 µM] and LMNA splice mod -6%.
`CCN(C(=O)Cn1c(SCC(=O)NCc2ccccc2)nc2ccccc21)c1cccc(C)c1` gave LMNA splice mod 5%[46 µM].
Screening Cc1cccnc1NCc1ccc(O)c2ncccc12 returned ALDH1A1 block 20µM*, HPGD inh -27%, Luc counter 13%, HttQ103 aggreg -32%, HTT ATP protect -47% and LMNA splice mod inconclusive.
O=C(NCc1ccccc1)c1ccc(Br)o1 was read as ALDH1A1 block 0%, HPGD inh 13µM*, Luc counter -1%, HttQ103 aggreg 11% and LMNA splice mod -7%.
Screening O=[N+]([O-])c1cccc(-c2cc3cccc[n+]3cc2-c2cccc([N+](=O)[O-])c2)c1 returned ALDH1A1 block -4%, HPGD inh 5%, Luc counter -3%, HttQ103 aggreg -7% and LMNA splice mod -6%.
O=C(c1ccc(Br)s1)N1CCCC1 was read as ALDH1A1 block -13%, HPGD inh 14µM*, Luc counter -3%, HttQ103 aggreg 0%, HTT ATP protect 20% and LMNA splice mod -11%.
For Cc1ccc(NC(=O)c2cc(N3C(=O)CCC3=O)ccc2N2CCOCC2)cc1 the results were ALDH1A1 block -1%, Luc counter 0%, HttQ103 aggreg -16%[9.22 µM], HTT ATP protect -7%[10 µM] and LMNA splice mod 19%[46 µM].
For COc1cc(SC)ccc1C(=O)N1CCN(Cc2ccccc2)CC1 the results were ALDH1A1 block 1%, Luc counter 1%, HttQ103 aggreg -42%[9.22 µM], HTT ATP protect -14%[10 µM] and LMNA splice mod 8%[46 µM].
Screening Cn1cccc1CC(=O)N/N=C/c1cccc2ccccc12 returned ALDH1A1 block inconclusive, HPGD inh 16µM*, Luc counter 2%, HttQ103 aggreg -4%, HTT ATP protect -6%[10 µM] and LMNA splice mod -12%.

High-throughput results (PubChem)
